Test results published in PubChem BioAssay (NCATS).
Values joined by “and” are separate entries in the source; they are usually repeats but may differ in a detail not shown here. Equal values may be shown once. Results filed as inconclusive are left out. Active and inactive are the calls of the source. Unless noted, calls follow the shape of the dose curve; as a rule, active = well fitted curve in the direction sought with a large enough effect; inconclusive = small, poorly fitted or top-dose-only effect, or another doubt; inactive = no such curve, though single readings can be large; an effect the other way counts as inactive or inconclusive.

Tests used:
[1] = target: Guanine nucleotide-binding protein G(i) subunit alpha-1 (Homo sapiens) (UniProt P63096); test: qHTS Assay for Inhibitors of RGS12 GoLoco Motif Activity (Green Fluorophore) (AID 879);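 also: 0% = labeled peptide with Gαi1 and full inhibition = labeled peptide alone without protein; negative values mean loss of peptide binding seen as reduced polarization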
Chain of Guanine nucleotide-binding protein G(i) subunit alpha-1 (Homo sapiens) (P63096 whole entry, looked up): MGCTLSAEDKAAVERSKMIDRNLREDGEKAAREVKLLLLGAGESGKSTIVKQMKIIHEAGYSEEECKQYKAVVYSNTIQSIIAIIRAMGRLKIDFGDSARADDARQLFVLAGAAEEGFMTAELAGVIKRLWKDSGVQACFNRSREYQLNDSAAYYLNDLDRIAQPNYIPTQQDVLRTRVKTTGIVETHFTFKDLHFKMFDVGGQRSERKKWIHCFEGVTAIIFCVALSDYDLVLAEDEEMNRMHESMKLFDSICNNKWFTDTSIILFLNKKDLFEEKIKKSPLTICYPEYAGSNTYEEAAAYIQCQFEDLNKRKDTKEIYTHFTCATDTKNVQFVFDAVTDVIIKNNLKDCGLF
How it was run: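 A drop in FITC polarization marked displacement of the FITC-tagged RGS12 GoLoco peptide (10 nM) from Gαi1 (50 nM). Compounds were incubated 10 min at room temperature in Tris pH 7.5 buffer containing 150 mM NaCl, 0.1 mM GDP and 0.05% NP40; unlabeled peptide titration served as control.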

[2] = qHTS Assay for Identification of Small Molecule Antagonists for NFkB Signaling Pathway (AID 895; active = well fitted inhibition curve with a large enough effect in the signal ratio, with a control signal flat, not every such curve was filed as active; the % refers to the signal ratio; also: % is scaled to controls: 0 for no effect and ±100 for the full control effect)
How it was run: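 Beta-lactamase reporter read-out (460 and 530 nm emission ratio, 405 nm excitation, 2 hrs substrate loading RT) after 5 hr stimulation with 10 pM TNF alpha in compound-treated NFkB-bla ME-180 cells in low-serum medium.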

[3] = target: Muscarinic acetylcholine receptor M1 (Rattus norvegicus) (UniProt P08482); test: qHTS Assay for Antagonists of Acetylcholine Muscarinic M1 Receptor: Measurement of IP-One Response (AID 944); also: nearly all actives have a fitted effect of over 75% in size
Chain of Muscarinic acetylcholine receptor M1 (Rattus norvegicus) (P08482 whole entry, looked up): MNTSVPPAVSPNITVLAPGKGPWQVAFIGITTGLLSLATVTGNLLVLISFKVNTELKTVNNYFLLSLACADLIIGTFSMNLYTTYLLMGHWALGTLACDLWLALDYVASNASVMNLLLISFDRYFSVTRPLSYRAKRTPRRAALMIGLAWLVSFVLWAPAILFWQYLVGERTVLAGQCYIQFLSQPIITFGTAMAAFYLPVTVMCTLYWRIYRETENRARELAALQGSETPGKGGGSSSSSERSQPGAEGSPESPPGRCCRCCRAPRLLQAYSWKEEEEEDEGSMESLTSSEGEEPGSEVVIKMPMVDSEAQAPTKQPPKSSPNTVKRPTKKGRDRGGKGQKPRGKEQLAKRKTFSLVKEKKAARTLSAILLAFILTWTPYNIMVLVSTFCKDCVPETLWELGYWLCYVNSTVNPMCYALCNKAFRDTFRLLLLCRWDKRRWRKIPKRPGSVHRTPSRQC
How it was run: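 Read-out: HTRF competition between d2-IP1 and Eu-cryptate anti-IP1 antibody, emission 620 and 665 nm. Stimulus was carbachol, EC80 (200 nM), for 30 min in M1-CHO cells (rat receptor), after 10 min compound pre-treatment.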

[4] = target: Pyruvate kinase (Leishmania mexicana) (UniProt Q27686); test: qHTS Validation Assay for Inhibitors of Leishmania Mexicana Pyruvate Kinase (AID 945);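 also: 0% = DMSO only neutral control wells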
Chain of Pyruvate kinase (Leishmania mexicana) (Q27686 2-499 E452W): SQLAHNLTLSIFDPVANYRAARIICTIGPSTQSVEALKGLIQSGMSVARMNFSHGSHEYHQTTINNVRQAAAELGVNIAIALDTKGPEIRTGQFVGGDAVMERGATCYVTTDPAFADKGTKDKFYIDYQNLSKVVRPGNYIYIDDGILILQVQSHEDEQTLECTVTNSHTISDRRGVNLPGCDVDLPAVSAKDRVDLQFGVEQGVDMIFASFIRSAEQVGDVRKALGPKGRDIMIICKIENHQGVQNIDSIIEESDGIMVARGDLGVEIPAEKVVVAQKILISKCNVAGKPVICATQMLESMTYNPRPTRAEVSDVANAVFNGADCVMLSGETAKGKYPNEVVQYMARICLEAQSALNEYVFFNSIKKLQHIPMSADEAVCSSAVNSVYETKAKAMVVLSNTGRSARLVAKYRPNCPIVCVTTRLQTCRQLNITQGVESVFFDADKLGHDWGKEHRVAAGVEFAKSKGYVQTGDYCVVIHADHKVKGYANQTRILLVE
How it was run: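 An endpoint luciferase assay: 0.2 nM LmPYK E451W turns over 0.5 mM PEP with 0.1 mM ADP for 1 h at room temperature, pH 7.2, before PKLight addition. Values are normalized to DMSO-only wells.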

[5] = target: Pyruvate kinase PKM (Homo sapiens) (UniProt P14618); test: qHTS Assay for Activators of Human Muscle Pyruvate Kinase (AID 954; active = well fitted curve in the direction sought with a large enough effect, not every such curve was filed as active;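 also: 0% = uninhibited enzyme and -100% = no enzyme or full thiadiazolimine inhibition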)
Chain of Pyruvate kinase PKM (Homo sapiens) (P14618 whole entry, looked up): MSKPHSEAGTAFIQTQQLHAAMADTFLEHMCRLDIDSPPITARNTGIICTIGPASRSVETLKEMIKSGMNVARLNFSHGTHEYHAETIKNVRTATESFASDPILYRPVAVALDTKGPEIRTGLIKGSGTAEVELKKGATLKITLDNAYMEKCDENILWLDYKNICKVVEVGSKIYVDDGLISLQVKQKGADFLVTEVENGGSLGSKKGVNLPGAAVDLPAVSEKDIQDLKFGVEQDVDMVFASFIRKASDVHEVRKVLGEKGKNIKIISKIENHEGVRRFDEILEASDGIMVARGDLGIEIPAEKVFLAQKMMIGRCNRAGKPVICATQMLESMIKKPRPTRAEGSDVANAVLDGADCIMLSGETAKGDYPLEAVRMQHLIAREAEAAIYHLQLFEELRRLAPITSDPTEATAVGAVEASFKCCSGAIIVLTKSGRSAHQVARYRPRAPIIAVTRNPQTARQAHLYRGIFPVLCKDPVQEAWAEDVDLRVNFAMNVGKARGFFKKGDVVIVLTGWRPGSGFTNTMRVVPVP
How it was run: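 A coupled luminescent readout tracked ATP made from ADP by purified PKM2. Final conditions included 0.1 nM enzyme, PEP and ADP at 0.5 and 0.1 mM, pH 7.2 imidazole buffer with BSA, and a one-hour room-temperature reaction.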

[6] = target: Cytochrome P450 3A4 (Homo sapiens) (UniProt P08684); test: qHTS Assay for Activators of Cytochrome P450 3A4 (AID 885); also: nearly all actives have a fitted effect of over 65% in size
Chain of Cytochrome P450 3A4 (Homo sapiens) (P08684 whole entry, looked up): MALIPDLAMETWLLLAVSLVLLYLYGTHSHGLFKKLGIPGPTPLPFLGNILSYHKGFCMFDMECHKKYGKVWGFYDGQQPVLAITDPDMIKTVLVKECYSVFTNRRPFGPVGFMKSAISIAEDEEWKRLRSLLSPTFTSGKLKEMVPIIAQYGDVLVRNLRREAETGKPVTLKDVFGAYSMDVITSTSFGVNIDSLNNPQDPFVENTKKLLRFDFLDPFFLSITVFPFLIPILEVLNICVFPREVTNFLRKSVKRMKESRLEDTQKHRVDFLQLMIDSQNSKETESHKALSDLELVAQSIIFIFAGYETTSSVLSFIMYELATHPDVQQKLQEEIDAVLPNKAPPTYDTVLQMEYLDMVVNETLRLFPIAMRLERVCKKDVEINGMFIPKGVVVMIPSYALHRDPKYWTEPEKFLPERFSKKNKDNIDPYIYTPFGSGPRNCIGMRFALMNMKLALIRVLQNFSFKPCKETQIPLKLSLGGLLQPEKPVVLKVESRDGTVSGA
How it was run: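 CYP3A4 activity: Luciferin-PPXE O-dealkylation, 25uM substrate, 200mM KPO4, RT throughout. Read-out is luciferase luminescence; higher values reflect activation.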

[7] = target: Cytochrome P450 2D6 (Homo sapiens) (UniProt P10635); test: qHTS Assay for Inhibitors and Substrates of Cytochrome P450 2D6 (AID 891); also: potency is read from the fitted curve at half-maximal effect; nearly all actives have a fitted effect of over 60% in size
Chain of Cytochrome P450 2D6 (Homo sapiens) (P10635 whole entry, looked up): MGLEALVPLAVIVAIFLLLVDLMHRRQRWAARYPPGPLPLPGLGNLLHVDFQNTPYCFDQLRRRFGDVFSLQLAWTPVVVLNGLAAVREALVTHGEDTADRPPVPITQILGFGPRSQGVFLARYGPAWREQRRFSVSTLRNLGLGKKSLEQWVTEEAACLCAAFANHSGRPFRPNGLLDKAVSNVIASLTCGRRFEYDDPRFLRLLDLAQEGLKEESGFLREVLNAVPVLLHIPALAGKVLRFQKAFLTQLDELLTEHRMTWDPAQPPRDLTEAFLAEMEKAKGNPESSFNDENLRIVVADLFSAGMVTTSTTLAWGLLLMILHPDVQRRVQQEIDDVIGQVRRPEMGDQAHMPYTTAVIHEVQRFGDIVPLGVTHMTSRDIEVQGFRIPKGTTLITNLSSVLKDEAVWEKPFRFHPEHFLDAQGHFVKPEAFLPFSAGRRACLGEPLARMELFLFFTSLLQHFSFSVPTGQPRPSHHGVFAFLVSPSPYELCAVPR
How it was run: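 Luminescent read-out of luciferin formed by 5 nM human CYP2D6 demethylating 30 uM Luciferin-ME EGE (Km level) over 60 min at room temperature after NADPH regeneration addition. Data normalized to full inhibition by 1.43 uM quinidine.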

[8] = target: Cytochrome P450 3A4 (Homo sapiens) (UniProt P08684); test: qHTS Assay for Inhibitors and Substrates of Cytochrome P450 3A4 (AID 884); also: series mostly up to about 57 µM; % is scaled to controls: 0 for no effect and ±100 for the full control effect; nearly all actives have a fitted effect of over 50% in size
How it was run: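 Luminescent readout of luciferin produced by CYP3A4 (20 nM) dealkylation of Luciferin-PPXE, 25 uM (its KM). NADPH-driven reaction ran 60 min at RT after 10 min compound preincubation; data scaled to 57 uM ketoconazole as 100% inhibition.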

[9] = Confirmation and Secondary Assay for Modulators of Hemoglobin Beta Chain Splicing at IVS2 705 locus (AID 930);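 also: HeLa cells stably expressing the EGFP-705 splicing reporter; GFP fluorescence per well restored by corrected splicing of the IVS2-705 intron in EGFP; series mostly up to about 46 µM; % of control where 0% means no effect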
How it was run: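 Per-well GFP, captured at 1 x 8 µm resolution with 488 nm excitation, served as the read-out for HeLa EGFP-705 cells incubated 2 days with test compound versus DMSO.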

[10] = qHTS Assay for Identification of Small Molecule Antagonists for Thrombopoietin (TPO) Signaling Pathway (AID 918); details: TPO-dependent cell signaling reporter, antagonist mode; also: potency is read from the fitted curve at half-maximal effect; nearly all actives have a fitted effect of over 60% in size
How it was run: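 Luminescence read-out: GPIIb-promoter luciferase in Ba/F3 cells carrying human TPO receptor. Compounds added with 26 pM TPO (EC50), 24 hrs, 37 C, 5% CO2; cells deprived of IL-3 overnight beforehand. Inhibition of signal scored.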

[11] = qHTS Assay for Identification of Small Molecule Agonists for Hypoxia Response Element Signaling Pathway (AID 914; active = well fitted activation curve with a large enough effect in the signal ratio, with a control signal flat, not every such curve was filed as active; the % refers to the signal ratio; also: % of control where 0% means no effect); details: ME-180 (cervical carcinoma) HRE-bla reporter, beta-lactamase ratio, CoCl2, 17 h; stronger effect = higher value
How it was run: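 In Opti-MEM containing 0.5% dialyzed FBS and 10 mM HEPES, ME-180 HRE-bla cells received a compound titration and EC50 CoCl2. They were incubated 17 hours, then CCF4-loaded 2.5 hours at room temperature before ratio reading.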

[12] = target: Cytochrome P450 2C19 (Homo sapiens) (UniProt P33261); test: qHTS Assay for Inhibitors and Substrates of Cytochrome P450 2C19 (AID 899); also: potency is read from the fitted curve at half-maximal effect; nearly all actives have a fitted effect of over 60% in size
Chain of Cytochrome P450 2C19 (Homo sapiens) (P33261 whole entry, looked up): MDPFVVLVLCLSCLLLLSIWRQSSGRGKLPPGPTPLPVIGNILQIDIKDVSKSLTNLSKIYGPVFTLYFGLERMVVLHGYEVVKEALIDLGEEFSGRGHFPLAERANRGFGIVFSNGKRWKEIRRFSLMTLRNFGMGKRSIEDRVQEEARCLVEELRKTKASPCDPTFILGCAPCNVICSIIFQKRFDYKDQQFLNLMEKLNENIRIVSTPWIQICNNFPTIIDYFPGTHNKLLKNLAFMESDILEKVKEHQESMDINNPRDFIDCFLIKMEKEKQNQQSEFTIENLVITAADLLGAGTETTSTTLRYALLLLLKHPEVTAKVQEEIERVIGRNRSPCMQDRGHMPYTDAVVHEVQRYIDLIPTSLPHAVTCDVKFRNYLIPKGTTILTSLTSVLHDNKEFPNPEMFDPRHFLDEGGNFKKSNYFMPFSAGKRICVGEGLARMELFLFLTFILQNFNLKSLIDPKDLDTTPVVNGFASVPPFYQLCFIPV
How it was run: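 5nM enzyme + 10uM Luciferin-H EGE (=KM), 50mM KPO4; cpd pin-transferred, 10 min 37C; NADPH regen, 60 min 37C; stopped w/ luciferin detection reagent, 20 min; luminescence. Normalized to 57uM ketoconazole (AC100).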

NC(=NCCC[C@H](N)C(=O)O)N[N+](=O)[O-]
inactive: outcome [1] | Potency [2] | Potency [3] | outcome [4] | outcome [5]

CCCCCC[C@H]1C(=O)O[C@H](C)[C@H](NC(=O)c2cccc(NC=O)c2O)C(=O)O[C@@H](C)[C@@H]1OC(=O)CC(C)C
inactive: outcome [6]

c1ccc2sc(C3(N4CCCCC4)CCCCC3)cc2c1
inactive: outcome [1] | outcome [6] | Potency [3] | outcome [4] | outcome [5]
active: Potency [7] 3.16 µM

C[C@]12N[C@H](Cc3ccccc31)c1ccccc12
inactive: outcome [1] | outcome [6] | Potency [2] | outcome [4] | outcome [5]

C#CCOC(=O)C1=CCCN(C)C1
inactive: outcome [1] | Potency [3] | outcome [4] | outcome [5]

O=C(O)CC[N+](=O)[O-]
inactive: outcome [1] | Potency [8] | Potency [2] | outcome [9] | Potency [3] | outcome [4] | outcome [5]

Cc1c(C(=O)c2cccc3ccccc23)c2cccc3c2n1[C@H](CN1CCOCC1)CO3
inactive: outcome [1] | outcome [4] | outcome [5]
active: Potency [10] 12.6 µM

CCCN1CCC[C@H](c2cccc(O)c2)C1
inactive: outcome [1] | Potency [3] | outcome [4] | outcome [5]

S=C(NC1CCCCC1)N1CCC(c2cnc[nH]2)CC1
inactive: outcome [1] | outcome [4] | outcome [5]

NCCc1c[nH]c2ccc(O)cc12
inactive: outcome [1] | outcome [6] | Potency [2] | activation [11] 17.2% and 2.69% | outcome [4] | outcome [5]

NC(=O)c1ccc(-c2nc(-c3ccc4c(c3)OCO4)c(-c3ccccn3)[nH]2)cc1
active: Potency [12] 2.51 µM

CC(C)Oc1cccnc1N(C)C1CCN(Cc2ccccc2)CC1
active: Potency [7] 7.94 µM
inactive: outcome [1] | outcome [6] | activation [11] -11.6% | outcome [4] | outcome [5]
